Measured values from PubChem BioAssay (Tox21).
Where “and” joins values, the source holds several entries; their conditions need not be identical. Equal values may be shown once. Results filed as inconclusive are left out. Where a structure was tested more than once in an assay, its records may differ in their call. Calls of active or inactive are those of the source. Unless noted, the call rests on the fitted dose curve; in most records, active means well fitted curve in the direction sought with a large enough effect in the repeat runs; inconclusive means weak or mixed curves; inactive means no such curve, though single readings can be large; an effect the other way counts as inactive or inconclusive.

How the values were obtained:
[1] = biological target: Estrogen receptor beta (Homo sapiens) (UniProt Q92731); assay: qHTS assay to identify small molecule antagonists of the estrogen receptor beta (ER-beta) signaling pathway (AID 1259378; active means well fitted inhibition curve with a large enough effect in the signal ratio in the repeat runs, not every such curve was filed as active; the % refers to the signal ratio; further: potency means the concentration at half of the fitted maximal effect)
How it was run: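 Antagonist mode: compounds added to beta-lactamase reporter HEK293T ER-beta-UAS cells stimulated with E2 (1nM final), 16 hr at 37C. LiveBLAzer B/G FRET substrate, 2 hours room temperature, fluorescence read-out.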

[2] = qHTS assay to identify small molecule agonists of the androgen receptor (AR) signaling pathway in the presence of an antagonist - cell viability counter screen (AID 1259379); further: nearly all actives have a fitted effect of over 25% in size; further: potency means the concentration at half of the fitted maximal effect
How it was run: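 Cytotoxicity counter-screen run in the same wells as the nilutamide-challenged (3.0 µM final) AR agonist assay in MDA-kb2 cells. Compounds tested at 15 concentrations for 16 h, 37 °C without CO2; CellTiter-Fluor fluorescence read.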

[3] = qHTS assay to identify small molecule agonists of the estrogen receptor beta (ER-beta) signaling pathway - cell viability counter screen (AID 1259380); further: nearly all actives have a fitted effect of over 30% in size; further: potency means the concentration at half of the fitted maximal effect
How it was run: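 Cell viability counter screen: CellTiter-Glo luminescence (30 min, room temperature) measured in the same wells as the beta-lactamase readout, after 16 hr compound exposure at 37C of ER-beta-bla HEK293T cells in 2% charcoal-stripped FBS medium.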

[4] = qHTS assay to identify small molecule antagonists of the estrogen receptor beta (ER-beta) signaling pathway - cell viability counter screen (AID 1259382); further: nearly all actives have a fitted effect of over 55% in size; further: potency means the concentration at half of the fitted maximal effect
How it was run: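 Cytotoxicity was measured in the same wells by CellTiter-Glo luminescence after 30 min at room temperature. Cells were ER-beta-bla HEK293T in charcoal-stripped serum, given compound together with 1 nM E2 and incubated 16 h at 37C.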

[5] = biological target: Estrogen receptor (Homo sapiens) (UniProt P03372); assay: qHTS assay to identify small molecule agonists of the estrogen receptor alpha (ER-alpha) signaling pathway in the presence of an antagonist (AID 1259383; calls by dose curve; further: top concentration of the series differs between compounds; nearly all actives have a fitted effect of over 15% in size)
How it was run: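 Agonist-mode confirmation run in the presence of 10.0nM (final) ICI-182,780 antagonist. The reporter was ERE-driven luciferase in VM7Luc4E2 cells, grown in charcoal-stripped serum. Cells were exposed to 15-concentration compound series for 22hr, then ONE-Glo luminescence was read.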

[6] = qHTS assay to identify small molecule agonists of the estrogen receptor alpha (ER-alpha) signaling pathway in the presence of an antagonist - cell viability counter screen (AID 1259386); further: nearly all actives have a fitted effect of over 30% in size; further: potency means the concentration at half of the fitted maximal effect
How it was run: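 Compounds tested at 15 concentrations for 22 h at 37C alongside 10.0nM (final) ICI-182,780 antagonist, in VM7Luc4E2 cells grown in phenol red-free, charcoal-stripped medium. Viability read by CellTiter-Fluor fluorescence after 1 h reagent incubation.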

[7] = biological target: Progesterone receptor (Homo sapiens) (UniProt P06401); assay: qHTS assay to identify small molecule agonists of the progesterone receptor (PR) signaling pathway (AID 1346784; calls by dose curve; further: nearly all actives have a fitted effect of over 30% in size; further: potency means the concentration at half of the fitted maximal effect)
How it was run: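 PR-UAS-bla HEK 293T cells (beta-lactamase reporter under UAS) in 2% charcoal-stripped FBS, dosed with 23 nL compound after 6 hr, incubated 16hr at 37C. LiveBLAzer B/G FRET substrate added, fluorescence read after 2 hours.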

[8] = qHTS assay to identify small molecule antagonists of the progesterone receptor (PR) signaling pathway - cell viability counter screen (AID 1346798); further: nearly all actives have a fitted effect of over 50% in size; further: potency means the concentration at half of the fitted maximal effect
How it was run: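 PR-UAS-bla HEK293T cells, 3,000/well in 2% charcoal-stripped FBS medium, dosed with compounds plus R5020 agonist and incubated 16 h at 37C. Viability then measured in the same wells by CellTiter-Glo luminescence after 30 min at RT.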

[9] = qHTS assay to identify small molecule agonists of the TGF-beta/Smad signaling pathway - cell viability counter screen (AID 1346829); further: nearly all actives have a fitted effect of over 45% in size; further: potency means the concentration at half of the fitted maximal effect
How it was run: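 Same-well cytotoxicity: CellTiter-Glo added after the 2 hr room-temperature beta-lactamase substrate step, luminescence measured 30 min later; cells had 5 hr of compound at 37 C.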

[10] = biological target: Thyrotropin-releasing hormone receptor (Homo sapiens) (UniProt P34981); assay: qHTS assay to identify small molecule antagonists of the thyrotropin-releasing hormone receptor (TRHR) signaling pathway (AID 1346877; active means well fitted inhibition curve with a large enough effect in the repeat runs, not every such curve was filed as active; further: potency means the concentration at half of the fitted maximal effect)
How it was run: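 Antagonist mode: after a 5 min room-temperature compound exposure, cells were stimulated with 1 nM (final) TRH. Dye-loaded TRHR-HEK293 cells were used, and calcium-dependent fluorescence was followed for 3 min, with 15-point titrations run in triplicate.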

[11] = biological target: Thyrotropin-releasing hormone receptor (Homo sapiens) (UniProt P34981); assay: qHTS assay to identify small molecule agonists of the thyrotropin-releasing hormone receptor (TRHR) signaling pathway (AID 1346891; calls by dose curve; further: potency means the concentration at half of the fitted maximal effect; on activation: series mostly up to about 58 µM)
How it was run: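 HEK293 cells expressing TRHR plated 18 h at 37 C/5% CO2, calcium dye-loaded 2 h at 37 C, then compound added (agonist mode); kinetic calcium fluorescence read 3 min at 1 s intervals; 15 concentrations in triplicate.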

[12] = Human pregnane X receptor (PXR) small molecule agonists, qHTS cell viability counter screen (AID 1346977); further: nearly all actives have a fitted effect of over 50% in size; further: potency means the concentration at half of the fitted maximal effect
How it was run: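 PXR-Luc HepG2 cells (2,000/well, 5% charcoal-stripped FBS) preincubated 5 hr, then exposed to compounds 24 hr at 37 C. Viability read in the same wells by CellTiter-Fluor fluorescence, reagent added at 23 hr, 1 hr incubation.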

[13] = biological target: Androgen receptor (Homo sapiens) (UniProt P10275); assay: qHTS assay to identify small molecule agonists of the androgen receptor (AR) signaling pathway in the presence of an antagonist (AID 1259381; calls by dose curve; further: nearly all actives have a fitted effect of over 15% in size; further: potency means the concentration at half of the fitted maximal effect)
How it was run: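 Agonist-mode confirmation run against 3.0 uM final nilutamide: compounds titrated at 15 concentrations onto MDA-kb2 MMTV-luciferase reporter cells. Luminescence measured with ONE-Glo following 16 hr incubation, 37C, 0% CO2.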

[14] = qHTS assay to identify small molecule agonists or antagonists of the thyroid stimulating hormone receptor (TSHR) signaling pathway - wild type cell line counter screen (AID 1259384; calls by dose curve)
How it was run: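 Counter screen in untransfected Hek293: compounds (15-point titration, triplicate) plus phosphodiesterase inhibitor Ro20-1724 added after 18 h plating; 30 min RT. Intracellular cAMP via competitive d2/cryptate immunoassay, 1 h incubation.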

[15] = qHTS assay to identify small molecule agonists of the progesterone receptor (PR) signaling pathway - cell viability counter screen (AID 1346799; calls by dose curve; further: nearly all actives have a fitted effect of over 45% in size; further: potency means the concentration at half of the fitted maximal effect)
How it was run: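 Counter screen in the PR-UAS-bla HEK293T wells (2% charcoal-stripped FBS, 16 h compound exposure at 37 C) after the bla read. CellTiter-Glo added, 30 min at room temperature, luminescence read as cell viability.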

[16] = biological target: Thyrotropin receptor (Homo sapiens) (UniProt P16473); assay: qHTS assay to identify small molecule antagonists of the thyroid stimulating hormone receptor (TSHR) signaling pathway (AID 1259385; calls by dose curve; further: nearly all actives have a fitted effect of over 20% in size; further: potency means the concentration at half of the fitted maximal effect)
How it was run: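 Antagonist mode: compound-treated TSHR-expressing HEK293 cells were stimulated with 1.5 ng/mL TSH (final) in presence of Ro20-1724 for 30 min at RT. HTRF cAMP detection after 1 h; each compound tested at 15 concentrations, triplicate.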

[17] = biological target: Progesterone receptor (Homo sapiens) (UniProt P06401); assay: qHTS assay to identify small molecule antagonists of the progesterone receptor (PR) signaling pathway (AID 1346795; active means well fitted inhibition curve with a large enough effect in the signal ratio in the repeat runs, not every such curve was filed as active; the % refers to the signal ratio)
How it was run: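 PR-UAS-bla HEK293T cells with beta-lactamase reporter under UAS control, in 2% charcoal-stripped FBS, treated with compounds plus 1 nM promegestone (R5020, final) for 16 hr at 37C. Read-out: FRET beta-lactamase substrate fluorescence after 2 hr at room temperature.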

[18] = qHTS assay to identify small molecule antagonists of the TGF-beta/Smad signaling pathway - cell viability counter screen (AID 1346824); further: nearly all actives have a fitted effect of over 50% in size; further: potency means the concentration at half of the fitted maximal effect
How it was run: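 Cytotoxicity counter-screen run in the same wells as the beta-lactamase Smad reporter read: CellTiter-Glo luminescence after 30 min at room temperature. HEK 293T SBE-bla cells had 5 hr compound exposure at 37 C with TGF-beta1 (0.25 ng/mL stock).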

[19] = qHTS assay to identify small molecule agonists of the TGF-beta/Smad signaling pathway (AID 1346859; active means well fitted activation curve with a large enough effect in the signal ratio in the repeat runs, not every such curve was filed as active; the % refers to the signal ratio; further: series mostly up to about 77 µM)
How it was run: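 SBE-bla HEK293T cells plated overnight, then compound exposure for 5 h at 37 C. Beta-lactamase reporter read with LiveBLAzer B/G FRET substrate after 2 h at room temperature, fluorescence at 405 nm excitation, 460/530 nm emission.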

Measured: Potency

Estrogen receptor (Homo sapiens), sequence (P03372 whole entry, looked up): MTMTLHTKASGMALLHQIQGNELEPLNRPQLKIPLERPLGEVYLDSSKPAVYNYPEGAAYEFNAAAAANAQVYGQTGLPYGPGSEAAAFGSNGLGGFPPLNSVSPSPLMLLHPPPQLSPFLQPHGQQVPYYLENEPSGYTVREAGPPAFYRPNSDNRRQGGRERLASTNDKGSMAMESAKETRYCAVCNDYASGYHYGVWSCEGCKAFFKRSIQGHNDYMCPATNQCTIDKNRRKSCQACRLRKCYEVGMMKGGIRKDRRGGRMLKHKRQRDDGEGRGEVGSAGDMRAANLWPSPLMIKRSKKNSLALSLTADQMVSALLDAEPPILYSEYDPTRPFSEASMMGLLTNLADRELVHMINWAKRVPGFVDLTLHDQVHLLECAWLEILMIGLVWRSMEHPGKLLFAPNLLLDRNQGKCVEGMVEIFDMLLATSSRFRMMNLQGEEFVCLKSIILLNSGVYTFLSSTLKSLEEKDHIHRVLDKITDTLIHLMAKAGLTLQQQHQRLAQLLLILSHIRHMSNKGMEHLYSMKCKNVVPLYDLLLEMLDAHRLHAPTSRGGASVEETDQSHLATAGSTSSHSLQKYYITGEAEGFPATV
Androgen receptor (Homo sapiens), sequence (P10275 whole entry, looked up): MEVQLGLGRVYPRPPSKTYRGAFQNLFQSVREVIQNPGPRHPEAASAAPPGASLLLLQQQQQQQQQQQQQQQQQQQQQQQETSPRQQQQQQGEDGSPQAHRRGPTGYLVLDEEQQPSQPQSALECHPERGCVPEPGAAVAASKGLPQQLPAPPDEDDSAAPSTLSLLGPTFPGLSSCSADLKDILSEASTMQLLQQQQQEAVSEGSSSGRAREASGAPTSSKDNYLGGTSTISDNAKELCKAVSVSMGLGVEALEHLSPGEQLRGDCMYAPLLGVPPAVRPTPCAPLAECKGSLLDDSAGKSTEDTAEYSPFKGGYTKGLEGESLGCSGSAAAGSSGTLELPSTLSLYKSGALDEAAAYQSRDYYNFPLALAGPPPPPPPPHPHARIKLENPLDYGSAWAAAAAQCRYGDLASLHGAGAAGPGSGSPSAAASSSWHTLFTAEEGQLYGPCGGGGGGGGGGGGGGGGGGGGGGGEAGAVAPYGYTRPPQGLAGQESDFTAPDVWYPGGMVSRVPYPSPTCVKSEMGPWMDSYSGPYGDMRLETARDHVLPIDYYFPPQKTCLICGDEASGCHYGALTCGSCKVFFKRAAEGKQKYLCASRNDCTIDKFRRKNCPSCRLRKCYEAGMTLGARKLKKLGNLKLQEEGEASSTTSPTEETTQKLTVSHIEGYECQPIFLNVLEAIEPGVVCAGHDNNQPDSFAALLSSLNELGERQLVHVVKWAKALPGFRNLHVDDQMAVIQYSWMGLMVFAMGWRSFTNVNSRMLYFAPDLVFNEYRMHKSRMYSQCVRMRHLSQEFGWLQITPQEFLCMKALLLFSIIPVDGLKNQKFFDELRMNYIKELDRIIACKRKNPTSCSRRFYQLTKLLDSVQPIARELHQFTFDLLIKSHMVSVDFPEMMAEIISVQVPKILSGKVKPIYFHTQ
Thyrotropin receptor (Homo sapiens), sequence (P16473 whole entry, looked up): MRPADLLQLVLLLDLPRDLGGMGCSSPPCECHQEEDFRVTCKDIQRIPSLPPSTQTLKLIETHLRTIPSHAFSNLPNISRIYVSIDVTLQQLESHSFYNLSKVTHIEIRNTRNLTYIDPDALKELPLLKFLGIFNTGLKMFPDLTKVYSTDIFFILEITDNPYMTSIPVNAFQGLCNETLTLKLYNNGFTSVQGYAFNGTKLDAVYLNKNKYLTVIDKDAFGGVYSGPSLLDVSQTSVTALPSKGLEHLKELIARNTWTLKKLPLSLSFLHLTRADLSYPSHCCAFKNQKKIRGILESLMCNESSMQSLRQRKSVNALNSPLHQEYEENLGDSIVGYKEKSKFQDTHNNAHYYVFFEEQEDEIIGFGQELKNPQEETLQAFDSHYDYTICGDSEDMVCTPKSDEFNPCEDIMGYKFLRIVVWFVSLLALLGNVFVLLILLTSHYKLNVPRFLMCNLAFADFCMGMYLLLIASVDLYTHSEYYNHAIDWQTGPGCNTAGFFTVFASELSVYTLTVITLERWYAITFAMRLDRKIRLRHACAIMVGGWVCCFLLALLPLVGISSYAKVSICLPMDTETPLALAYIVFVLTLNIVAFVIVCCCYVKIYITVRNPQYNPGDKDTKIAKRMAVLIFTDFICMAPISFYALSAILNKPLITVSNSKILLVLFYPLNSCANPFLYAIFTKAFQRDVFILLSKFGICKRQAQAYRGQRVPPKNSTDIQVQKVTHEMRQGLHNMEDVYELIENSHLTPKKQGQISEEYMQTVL
Progesterone receptor (Homo sapiens), sequence (P06401 whole entry, looked up): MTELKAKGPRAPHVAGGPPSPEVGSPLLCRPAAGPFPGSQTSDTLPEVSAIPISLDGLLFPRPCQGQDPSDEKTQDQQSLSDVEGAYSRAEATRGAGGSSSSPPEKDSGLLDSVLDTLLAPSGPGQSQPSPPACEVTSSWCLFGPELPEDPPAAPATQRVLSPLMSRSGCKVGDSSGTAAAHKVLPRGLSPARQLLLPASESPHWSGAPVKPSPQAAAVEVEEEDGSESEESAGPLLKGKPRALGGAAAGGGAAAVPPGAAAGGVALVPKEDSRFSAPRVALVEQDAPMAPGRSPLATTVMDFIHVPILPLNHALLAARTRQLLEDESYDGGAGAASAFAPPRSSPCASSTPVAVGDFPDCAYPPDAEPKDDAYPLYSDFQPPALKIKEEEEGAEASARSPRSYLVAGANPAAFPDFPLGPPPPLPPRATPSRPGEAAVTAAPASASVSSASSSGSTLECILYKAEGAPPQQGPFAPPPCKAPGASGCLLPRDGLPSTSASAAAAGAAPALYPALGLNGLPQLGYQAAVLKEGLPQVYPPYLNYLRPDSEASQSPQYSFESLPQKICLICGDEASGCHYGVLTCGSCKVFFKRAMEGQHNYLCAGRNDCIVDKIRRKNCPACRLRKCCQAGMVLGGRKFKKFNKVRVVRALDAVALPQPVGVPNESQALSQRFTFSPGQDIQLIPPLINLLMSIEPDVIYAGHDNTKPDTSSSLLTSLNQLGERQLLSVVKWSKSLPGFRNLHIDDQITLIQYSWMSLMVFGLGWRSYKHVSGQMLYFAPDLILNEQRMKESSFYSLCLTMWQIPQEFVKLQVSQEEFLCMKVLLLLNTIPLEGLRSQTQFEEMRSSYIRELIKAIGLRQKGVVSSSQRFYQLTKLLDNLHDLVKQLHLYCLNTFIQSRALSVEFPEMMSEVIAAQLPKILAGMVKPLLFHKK
Thyrotropin-releasing hormone receptor (Homo sapiens), sequence (P34981 whole entry, looked up): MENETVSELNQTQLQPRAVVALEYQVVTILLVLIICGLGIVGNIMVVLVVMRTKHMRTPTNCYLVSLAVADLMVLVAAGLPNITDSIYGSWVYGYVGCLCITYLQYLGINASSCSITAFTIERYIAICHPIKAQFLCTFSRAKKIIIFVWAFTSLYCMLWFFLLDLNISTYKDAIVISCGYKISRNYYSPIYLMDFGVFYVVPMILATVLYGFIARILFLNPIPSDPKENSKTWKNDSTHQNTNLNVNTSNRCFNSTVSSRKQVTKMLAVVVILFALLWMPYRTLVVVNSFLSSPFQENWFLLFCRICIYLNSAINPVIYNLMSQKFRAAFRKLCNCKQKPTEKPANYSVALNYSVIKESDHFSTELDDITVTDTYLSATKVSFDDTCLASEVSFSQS
Estrogen receptor beta (Homo sapiens), sequence (Q92731 whole entry, looked up): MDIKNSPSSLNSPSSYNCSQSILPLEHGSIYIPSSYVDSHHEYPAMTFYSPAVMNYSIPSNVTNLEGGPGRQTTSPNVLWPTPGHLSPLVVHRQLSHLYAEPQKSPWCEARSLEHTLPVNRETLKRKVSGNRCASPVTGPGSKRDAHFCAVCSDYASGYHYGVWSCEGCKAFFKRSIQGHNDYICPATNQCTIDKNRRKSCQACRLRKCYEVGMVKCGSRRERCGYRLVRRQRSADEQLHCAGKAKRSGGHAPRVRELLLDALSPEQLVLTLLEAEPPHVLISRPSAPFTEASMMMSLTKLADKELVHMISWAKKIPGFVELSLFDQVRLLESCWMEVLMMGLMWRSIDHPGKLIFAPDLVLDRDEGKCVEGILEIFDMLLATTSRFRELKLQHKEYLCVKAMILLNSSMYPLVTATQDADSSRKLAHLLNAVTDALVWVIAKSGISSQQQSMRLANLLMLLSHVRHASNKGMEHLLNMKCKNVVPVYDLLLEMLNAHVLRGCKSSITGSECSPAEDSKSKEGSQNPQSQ

CCCCCCCCCCBr
not listed: [13] | [14] | [15] | [16] | [17] | [18] | [19]
inactive: all other assays above

C=CC(=O)OCC(COC(=O)C=C)(COC(=O)C=C)COC(=O)C=C
active: [2] 12.2 µM | [3] 7.7 µM | [4] 9.69 µM | [6] 13.7 µM | [8] 17.2 µM | [15] 19.3 µM | [9] 49 µM | [12] 12.2 µM
inactive: [13] | [5] | [14] | [10] | [11]

N#CCCSCCC#N
not listed: [4] | [15]
inactive: all other assays above

C[C@]12Cc3nonc3C[C@@H]1CC[C@@H]1[C@@H]2CC[C@@]2(C)[C@H]1CC[C@]2(C)O
active: [1] 18.8 µM | [3] 26.6 µM | [13] 0.0237 µM | [4] 29.8 µM | [7] 1.19 µM
inactive: [5] | [14] | [16] | [6] | [19] | [10] | [11] | [12]

SCc1ccco1
not listed: [1]
inactive: all other assays above

CC(C)CC(C)N (centres undefined)
not listed: [13] | [19]
inactive: all other assays above

COP(N)(=S)OC
not listed: [1] | [10] | [11] | [17] | [19]
inactive: all other assays above

CC(C)[C@H](C(=O)O[C@H](C#N)c1cccc(Oc2ccccc2)c1)c1ccc(Cl)cc1
inactive: [1] | [2] | [4] | [14] | [16] | [6] | [18] | [12]

CS(=O)(=O)c1ccc(C(=O)C2C(=O)CCCC2=O)c([N+](=O)[O-])c1
inactive: [1] | [2] | [5] | [14] | [16] | [18] | [11] | [12]

C[C@H]1O[C@@H](O[C@H]2[C@@H](O)C[C@H](O[C@H]3[C@@H](O)C[C@H](O[C@H]4CC[C@@]5(C)[C@H](CC[C@@H]6[C@@H]5CC[C@]5(C)[C@@H](C7=CC(=O)OC7)CC[C@]65O)C4)O[C@@H]3C)O[C@@H]2C)C[C@H](O)[C@@H]1O
active: [3] 43.5 nM and 47.3 nM | [4] 30.8 nM and 42.2 nM | [8] 38.8 nM and 94.4 nM | [15] 77.4 nM and 237 nM
inactive: [2] | [5] | [14] | [6] | [7] | [10] | [11]
inactive and 237 nM (active): [13]

C[C@@H]1CC[C@@]2(OC1)O[C@H]1[C@@H](O)[C@H]3[C@@H]4CC[C@H]5C[C@@H](O[C@@H]6O[C@H](CO)[C@H](O[C@@H]7O[C@H](CO)[C@@H](O)[C@H](O[C@@H]8OC[C@@H](O)[C@H](O)[C@H]8O)[C@H]7O[C@@H]7O[C@H](CO)[C@@H](O)[C@H](O[C@@H]8O[C@H](CO)[C@@H](O)[C@H](O)[C@H]8O)[C@H]7O)[C@H](O)[C@H]6O)[C@H](O)C[C@]5(C)[C@H]4CC[C@]3(C)[C@H]1[C@@H]2C
active: [2] 57.8 µM | [3] 9.16 µM | [4] 10.3 µM | [16] 4.59 µM | [6] 72.8 µM | [8] 16.3 µM | [15] 14.5 µM | [18] 23.2 µM | [9] 20.7 µM | [10] 0.804 µM | [11] 0.655 µM | [12] 10.3 µM
inactive: [13] | [5] | [14]

CC(C)OS(C)(=O)=O
not listed: [13]
inactive: all other assays above

CC(Cl)CN(C)C (centres undefined)
not listed: [1] | [18]
inactive: all other assays above

CC1CCC(C(C)C)C(OC(=O)c2ccccc2N)C1 (centres undefined)
active: [1] 8.51 µM | [3] 30.2 µM | [4] 60.3 µM | [16] 60.3 µM | [8] 60.3 µM | [15] 53.7 µM
inactive: [2] | [5] | [14] | [19] | [10] | [11]
